Measurements: PubChem BioAssay (NCATS)
Inconclusive results are not listed. The source made the active and inactive calls. Unless noted, the call rests on the fitted dose curve; in most records, active means well fitted curve in the direction sought with a large enough effect; inconclusive means small, poorly fitted or top-dose-only effect, or another doubt; inactive means no such curve, though single readings can be large; an effect the other way counts as inactive or inconclusive.

Experiments:
[1] = target: Protein phosphatase 1D (Homo sapiens) (UniProt O15297); assay: RapidFire Mass Spectrometry qHTS Assay for Modulators of WT P53-Induced Phosphatase 1 (WIP1) (AID 1347424); conditions: WIP1 dephosphorylation of phosphopeptide, RapidFire MS; series mostly up to 63 µM;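 further: amount of dephosphorylated VEPPL-S-QETFS peptide product formed by WIP1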; further: potency means the concentration at half of the fitted maximal effect
Sequence of Protein phosphatase 1D (Homo sapiens) (O15297 whole entry, looked up): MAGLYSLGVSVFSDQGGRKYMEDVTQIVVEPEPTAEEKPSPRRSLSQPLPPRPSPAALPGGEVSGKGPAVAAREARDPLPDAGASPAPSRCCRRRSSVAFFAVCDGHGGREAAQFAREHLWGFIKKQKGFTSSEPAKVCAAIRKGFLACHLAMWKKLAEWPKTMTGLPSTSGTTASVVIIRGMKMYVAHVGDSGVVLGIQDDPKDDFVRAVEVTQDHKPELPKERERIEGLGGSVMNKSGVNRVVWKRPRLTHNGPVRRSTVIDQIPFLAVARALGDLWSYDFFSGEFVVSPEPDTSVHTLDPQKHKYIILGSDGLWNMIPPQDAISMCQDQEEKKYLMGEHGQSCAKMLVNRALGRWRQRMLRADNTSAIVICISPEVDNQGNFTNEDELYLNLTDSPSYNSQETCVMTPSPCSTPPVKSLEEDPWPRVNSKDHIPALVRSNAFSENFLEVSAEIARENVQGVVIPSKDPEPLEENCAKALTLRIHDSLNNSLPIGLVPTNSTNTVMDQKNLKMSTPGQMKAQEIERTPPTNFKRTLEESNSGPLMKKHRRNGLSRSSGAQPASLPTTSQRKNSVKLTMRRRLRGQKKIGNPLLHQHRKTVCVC
How it was run: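 Mass-spectrometric measurement of dephosphorylated peptide after a 5 min room-temperature reaction of 10 nM WIP1 with 2 uM phosphopeptide, following 1 h compound preincubation in 30 mM MgCl2 buffer.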

[2] = Primary qHTS for inhibitors of SARS-S pseudo-typed particle cell entry (AID 1479145; calls by dose curve; further: nearly all actives have a fitted effect of over 45% in size); conditions: SARS-S pseudotyped particle cell entry, luciferase reporter; series mostly up to 57.1 µM
[3] = Primary qHTS for Huh7 cytotoxicity: counterscreen for inhibitors of MERS-S pseudotyped particle cell entry (AID 1479147; calls by dose curve); conditions: cell viability read-out; series mostly up to 57.1 µM
[4] = Primary qHTS for inhibitors of MERS-S pseudo-typed particle cell entry (AID 1479149; calls by dose curve; further: nearly all actives have a fitted effect of over 60% in size); conditions: MERS-S pseudotyped particle entry, luciferase; series mostly up to 57.1 µM
[5] = Primary qHTS for Vero E6 cytotoxicity: counterscreen for inhibitors of SARS-S pseudo-typed particle cell entry (AID 1479150; calls by dose curve); conditions: cell viability; series mostly up to 57.1 µM
[6] = Primary qHTS for inhibitors of La Crosse Virus (LACV) - induced cell death in SH-SY5Y cells (AID 1508616); conditions: SH-SY5Y LACV cytopathicity rescue, ATP luminescence, 6 d; series mostly up to 4.29 µM;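 further: top concentration of the series differs between compounds; higher means more rescue of cells from virus-induced death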
How it was run: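 SH-SY5Y, 6000 cells/well; cpd via pin tool in DMSO; LACV 0.01 MOI; 6 d 37C 5% CO2; ATPLite, 5 min RT; luminescence normalized to ±virus DMSO controls.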

[7] = Primary qHTS for small molecule stabilizers of the endoplasmic reticulum resident proteome: Secreted ER Calcium Modulated Protein (SERCaMP) assay (AID 1508630); conditions: SH-SY5Y GLuc-SERCaMP (Gaussia luciferase released on ER calcium loss) secretion, thapsigargin, luminescence; series mostly up to 38.4 µM
How it was run: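 The SH-SY5Y reporter protocol was run at 3 concentrations up to 38.3 uM (primary) or 11 concentrations (follow-up): 16 h compound, 100 nM thapsigargin for 4 h, then extracellular luciferase luminescence.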

[8] = target: Calcium and integrin-binding protein 1 (Homo sapiens) (UniProt Q99828); assay: Primary qHTS for Identification of Calcium Integrin Binding Protein 1 (CIB1) Competitor (AID 1508620); conditions: CIB1-GST / FITC-alphaIIb peptide fluorescence polarization; series mostly up to 114 µM;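 further: GST tagged CIB1 binding a fluorescein labelled alphaIIb integrin peptide tracer; top concentration of the series differs between compounds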
Sequence of Calcium and integrin-binding protein 1 (Homo sapiens) (Q99828 whole entry, looked up): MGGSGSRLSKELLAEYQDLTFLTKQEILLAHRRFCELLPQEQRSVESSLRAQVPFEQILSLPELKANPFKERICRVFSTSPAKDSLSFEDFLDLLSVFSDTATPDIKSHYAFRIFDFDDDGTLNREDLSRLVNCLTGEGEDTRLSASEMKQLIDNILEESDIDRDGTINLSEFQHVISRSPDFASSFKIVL
How it was run: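 Fluorescence polarization competition: CIB1-GST (1 uM final) preincubated with compound 15 min at room temperature, then FITC-labeled alphaIIb peptide (100 nM final) added for another 15 min. Polarization read at Ex 480/Em 540.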

[9] = target: Calcium and integrin-binding protein 1 (Homo sapiens) (UniProt Q99828); assay: Confirmatory qHTS for Identification of Calcium Integrin Binding Protein 1 (CIB1) Competitor (AID 1508617); conditions: CIB1 binding competition assay, biochemical qHTS; series mostly up to 114 µM; further: nearly all actives have a fitted effect of over 65% in size; further: potency means the concentration at half of the fitted maximal effect
How it was run: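 Binding competition between test compounds and fluorescent alphaIIb peptide for 1 uM CIB1-GST is monitored by FP at 480/540 nm. Final compound range is up to 114 uM; unlabeled peptide serves as reference competitor.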

Measured: Potency

C[C@]12CC[C@@H]3c4ccc(OC(=O)N(CCCl)CCCl)cc4CC[C@H]3[C@@H]1CC[C@@H]2O
not listed: [8] | [9]
inactive: all other assays above

CN1CC[C@]23c4c5ccc(O)c4O[C@H]2[C@@H](O)CC[C@H]3[C@H]1C5
inactive: [1] | [6] | [8]

COc1cc(CC(C)N)cc(OC)c1OC (centres undefined)
inactive: [1] | [6] | [8]

CCOC(=O)CC(SP(=S)(OC)OC)C(=O)OCC (centres undefined)
active: [9] 100 µM
not listed: [2]
inactive: all other assays above

O=C1OC(c2ccc(O)c(S(=O)(=O)O)c2)(c2ccc(O)c(S(=O)(=O)O)c2)c2c(Br)c(Br)c(Br)c(Br)c21
active: [1] 10 µM
not listed: [8]
inactive: all other assays above

CC(=O)NC1CCSC1=O (centres undefined)
inactive: [1] | [6] | [8]

C=CCN1C[C@H](C)N([C@H](c2ccc(C(=O)N(CC)CC)cc2)c2cccc(OC)c2)C[C@H]1C
inactive: [1] | [6] | [8] | [7]

O=C1CN=C(c2ccccc2)c2cc([N+](=O)[O-])ccc2N1
inactive: [1] | [6] | [8] | [7]

Nc1nc(N)nc(NC2CC2)n1
inactive: [1] | [6] | [8] | [7]

C=CCC1(C(C)CC)C(=O)NC(=O)NC1=O (centres undefined)
not listed: [7] | [9]
inactive: all other assays above

C[C@]12CC[C@H]3[C@@H](CC[C@@]45O[C@H]4C(O)=C(C#N)C[C@]35C)[C@H]1CC[C@H]2O
inactive: [1] | [3] | [5] | [6] | [8]

CCN(CCO)CCn1c(Cc2ccccc2)nc2c1c(=O)n(C)c(=O)n2C
inactive: [1] | [6] | [8] | [7]

CC(Cc1ccccc1)NCCn1cnc2c1c(=O)n(C)c(=O)n2C (centres undefined)
inactive: [1] | [6] | [8]

O=C(O)c1ccc(=O)[nH]c1
inactive: [1] | [6] | [8]

C#CC(O)(C=CCl)CC (centres undefined)
not listed: [7] | [9]
inactive: all other assays above

CCC1(c2ccccc2)C(=O)N(COC)C(=O)N(COC)C1=O
inactive: [1] | [6] | [8] | [7]

CCOP(=S)(OCC)Oc1ccc2c(C)c(Cl)c(=O)oc2c1
inactive: [1] | [3] | [4] | [5] | [6]

CC(C)c1c(CN(C)C(C)Cc2ccccc2)n(C)n(-c2ccccc2)c1=O (centres undefined)
inactive: [1] | [6] | [8] | [7]

CCCN(CCC)C(=O)Cc1c(-c2ccc(Cl)cc2)nc2ccc(Cl)cn12
inactive: [1] | [6] | [8]

[N-]=[N+]=CC(=O)OC[C@H](N)C(=O)O
inactive: [1] | [6] | [8] | [7]

COP(=S)(OC)SCN1C(=O)c2ccccc2C1=O
not listed: [2] | [8] | [9]
inactive: all other assays above

CCC(C)(C)c1ccc(O)cc1
inactive: [1] | [6] | [8] | [7]

NC1=NC(=O)C(c2ccccc2)O1 (centres undefined)
inactive: [1] | [6] | [8] | [7]

COc1cccc(C(=O)CCN[C@@H](C)[C@H](O)c2ccccc2)c1
not listed: [2] | [9]
inactive: all other assays above

COC1CC(=C(c2cccs2)c2cccs2)C[N+](C)(C)C1 (centres undefined)
not listed: [9]
inactive: all other assays above

CC(=O)O[C@@H]1C(=O)O[C@@H]2[C@H]1OC(=O)[C@@H]2OC(C)=O
inactive: [2] | [3] | [4] | [5]

CC(=O)OCC(COC(C)=O)OC(C)=O
inactive: [2] | [3] | [4] | [5]

COc1cccc([C@@]2(O)CCCC[C@@H]2CN(C)C)c1
inactive: [1] | [8] | [7]

O=C(O)/C=C\C(=O)O
inactive: [2] | [3] | [4] | [5]

Nc1ccc(S(=O)(=O)Nc2ccccn2)cc1
inactive: [2] | [3] | [4] | [5]

O=C(CS(=O)Cc1ccco1)NC/C=C\COc1cc(CN2CCCCC2)ccn1 (centres undefined)
inactive: [2] | [3] | [4] | [5]

COc1ccc(C(=O)CC(=O)c2ccc(C(C)(C)C)cc2)cc1
inactive: [2] | [3] | [4] | [5]
